Here are results for 40 sequences from the OligoGym collection.
Also: reference of the scale not given here.

The target in the first assay is ADRA2B. The experiment in a line: pooled miR-30 sensor sort-seq; sequence = guide strand. The conditions noted are these: shRNA.
The sequence TCATCTTAGACTGTTGCCGAGG registered a sensor-assay potency score (higher = more potent) of -0.739. Sequence TAACAGGGTTCAGTGAGCTGTT returned a sensor-assay potency score (higher = more potent) of -0.17. As for TTGAAATAGTGATTCTGTCTGC, the sensor-assay potency score (higher = more potent) was 0.106.

In turn, TTCAGTGAGCTGTTGCAGTAGC yielded a sensor-assay potency score (higher = more potent) of 0.233.

In turn, TTTTTGGTTCTCTAGTGTGTTC showed a sensor-assay potency score (higher = more potent) of -1.08. Still for that read-out and setting: as for TCCTGGTTGAGCTTGCACTGGG, the figure is -0.653; as for TTGGCGATCAGGTAGATGCGCA, -0.201; as for TAGACAAGGATCATGATGAGGC, 0.0762.

For the sequence TTCGAGTGTCCGTTGACCTCTC, the sensor-assay potency score (higher = more potent) was 0.0234.

Sequence AAATCTAGCAGGTCCATCTGGC returned a sensor-assay potency score (higher = more potent) of -0.198. With TCGAGCGCCAGGTACACCTCGC, the sensor-assay potency score (higher = more potent) was -0.894. Regarding AAGATGGTGTAGATAACAGGGT, the sensor-assay potency score (higher = more potent) was -0.352.

For TTGGAGTTGTACTCCAGCGCGC, the sensor-assay potency score (higher = more potent) is -0.762.

TTGTACTCCAGCGCGCGGCTCA had a sensor-assay potency score (higher = more potent) of -0.722.

Take AAGGTGAAGCGCTTCTCCCGGG: the sensor-assay potency score (higher = more potent) is -0.311. In turn, TTTATTGATAAAATAGCTCAGA had a sensor-assay potency score (higher = more potent) of -0.103. On the same count and under the same terms, in the case of TACTCTGGCCTCAACAACCCAC it was -0.575; in that of TTCCAAATCTAGCAGGTCCATC, -1.43; in that of AACGCCAATGACCACAGCCAGC, -1.54.

Another assay has as its target ADRB1. The assay is described as above. The conditions noted are these: shRNA.
In the case of TCCACTGAGGTCCACAGCTCGC, the sensor-assay potency score (higher = more potent) was -1.74. In turn, ACTGAGGTCCACAGCTCGCAGA registered a sensor-assay potency score (higher = more potent) of -1.49. Regarding ACGAAGTCGCAGCACTTGGGGT, the sensor-assay potency score (higher = more potent) was -1.34.

Regarding TTGGGGTCGTTGTAGCAGCGGC, the sensor-assay potency score (higher = more potent) was -1.11. The same measure, in the same setting: as for AAGAAGGAGCCGTACTCCCAGC, the figure is -1.16. As for TTGCGGAAGTCGGGGCTGCGGC, the sensor-assay potency score (higher = more potent) was -1.38. The same measure, in the same setting: in the case of ATGAGCAGCACGATGAGCGCCA it was -0.267.

TAGAAGGAGACTACGGACGAGG showed a sensor-assay potency score (higher = more potent) of -0.754. In the case of TCGCTGTCCGCCGCCGCCCCGC, the sensor-assay potency score (higher = more potent) was -1.6. Sequence TCGTCGTCGTCGTCCGAGGCGG registered a sensor-assay potency score (higher = more potent) of -1.56. On to ACGCACAGCACGTCCACTGAGG, for which the sensor-assay potency score (higher = more potent) was -1.84. On to TCGTCGTCGTCGTCGTCCGAGG, for which the sensor-assay potency score (higher = more potent) was -1.7. TTGGTGAGCGTCTGCAGCCGCG had a sensor-assay potency score (higher = more potent) of -1.38. Consider TGTCGATCTTCTTCACCTGCTT, for which the sensor-assay potency score (higher = more potent) stood at 0.319. Take TCGAGTCGCTGTCCGCCGCCGC: the sensor-assay potency score (higher = more potent) was -1.38. As for ACACACAGGGTCTCGATGCTGG, the sensor-assay potency score (higher = more potent) is -0.4. The sequence GACATCGTCGTCGTCGTCGTCC yielded a sensor-assay potency score (higher = more potent) of -1.45. Still for that read-out and setting: in the case of TGTCCACTGCTGAGACAGCGGC it was -1.28; in that of TTGAAGAAGACGAAGAGGCGGT, 0.771.

For TTGAGCGCCTTCTGCTCGCGCA, the sensor-assay potency score (higher = more potent) is -1.01.

On to TTGGTGACGAAGTCGCAGCACT, for which the sensor-assay potency score (higher = more potent) is -0.788.
